Source: PubChem BioAssay (several laboratories)
This is a sample that favours compounds with a hit; in the whole collection about 28% have one here.
CYP2C19 inhib = human CYP2C19 inhibition; P33261; CYP2C19 Supersomes, luciferin-H EGE luminescence, 30 min; inhibition, % at 5 µM; hit rate 21% among 96,000;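 active = CYP2C19 inhibition above a set limit at 5 µM in the primary screen, cut at about 50% in these data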;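 also: plate controls were negative control wells for no effect and 2.5 mM tranylcypromine positive control for full effect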
D1 allo mod = allosteric modulators of human D1 dopamine receptor; P21728; HEK293 D1, CRE-luciferase, dopamine EC30 potentiation; actives deviate in either direction; B-score at 10 µM; hit rate 5.9% among 58,000;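 active = luminescence count or its row- and column-corrected plate score outside the 99.7% band of the plate's sample wells, on either side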
Target sequence (P21728 whole entry, looked up): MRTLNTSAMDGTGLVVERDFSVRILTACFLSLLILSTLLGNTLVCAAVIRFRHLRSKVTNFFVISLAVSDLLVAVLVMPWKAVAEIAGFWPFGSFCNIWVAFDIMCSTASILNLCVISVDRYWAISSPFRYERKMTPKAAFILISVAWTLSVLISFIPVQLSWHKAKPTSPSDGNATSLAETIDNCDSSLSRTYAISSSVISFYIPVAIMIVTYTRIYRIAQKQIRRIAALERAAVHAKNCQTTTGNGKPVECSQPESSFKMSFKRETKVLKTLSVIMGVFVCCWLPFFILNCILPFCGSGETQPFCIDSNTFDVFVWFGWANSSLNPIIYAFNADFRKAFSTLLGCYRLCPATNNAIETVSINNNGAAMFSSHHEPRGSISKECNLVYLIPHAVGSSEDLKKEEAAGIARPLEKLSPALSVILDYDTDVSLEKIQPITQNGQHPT
CYP2C9 inhib = blocks human cytochrome P450 2C9; P11712; CYP2C9 Supersomes, luciferin-H conversion, luminescence; inhibition, % at 5 µM; hit rate 20% among 96,000; AID 777;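 active = blocking of liver enzyme CYP2C9 beyond about 50% at 5 µM, limit read from the data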
DAT uptake mod = human DAT dopamine uptake with cocaine, either direction; Q01959; LLC-PK1 hDAT cells, [14C]-dopamine uptake with cocaine IC80; actives deviate in either direction; B-score at 10 µM; hit rate 1.3% among 110,000; AID 449768;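 active = Z score or B-score, a plate-position-corrected score, falls beyond the plate's 99.7% confidence bounds, in either direction; inactive = both scores lie inside the 99.7% bounds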;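 also: scored against the spread of the other compound wells on the same plate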
CYP2C19 activ = activators of human cytochrome P450 2C19; recombinant CYP2C19, luciferin-H EGE luminescence; active compounds read high; 0 = fully inhibited enzyme, 1 = untreated enzyme; 96,000 tested, under 10 active; P33261; activation factor at 5 µM;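 active = activation factor of at least 2 at 5 µM in the primary screen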;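 also: 0 = wells with 2.5 mM tranylcypromine and 1 = vehicle-only wells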
CYP2C9 act = activators of human CYP2C9; P11712; recombinant CYP2C9, luciferin-H conversion, luminescence; active compounds read high; factor 1 = untreated enzyme, 0 = blocked; activation factor at 5 µM; hit rate 1.4% among 96,000; AID 1024;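 active = activation factor of 2 or more for CYP2C9 at a 5 µM dose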;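 also: 0 = sulfaphenazole-blocked wells and 1 = vehicle-only wells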
Active calls of the source: *; . = no result given.

SMILES	CYP2C19 inhib	D1 allo mod	CYP2C9 inhib	DAT uptake mod	CYP2C19 activ	CYP2C9 act
COC/C=C/C1=CC2=CC(=O)C(C)(OC(=O)c3cnc4ccccc4n3)C(=O)C2=CN1C1CCCC1 (stereo not drawn)	.	.	.	-2.3	.	.
c1cc(CSc2nnc(-c3ccc4c(c3)OCO4)o2)ccn1	94*	0.55	87*	-0.18	0.1	0.1
COc1ccc(-c2cc(C(F)(F)F)n3nc(C(=O)Nc4cc(C)on4)cc3n2)cc1OC	17	0.8	32	.	0.8	0.7
CCc1ccc(NC(=O)COn2nnc3ccc(S(=O)(=O)N(C)C)cc32)cc1	82*	.	82*	1.5	0.2	0.2
O=C(CSc1nc2sc3c(c2c(=O)n1-c1ccccc1)CCCC3)NCc1ccco1	-8	0.71	-10	.	1.1	1.1
C/C(CCc1ccc2c(c1)OCO2)=N\N=C1\NC(=O)CC(C(=O)Nc2ccccc2)S1 (stereo not drawn)	22	.	68*	0.9	0.8	0.3
COc1ccc(S(=O)(=O)N2CCN(C(=O)c3ccco3)CC2)cc1OC	45	.	-6	-0.23	0.6	1.1
COc1cccc(OC)c1C(=O)N1CCN(S(=O)(=O)c2ccccc2)CC1	53*	0.63	74*	-0.79	0.5	0.3
COc1ccc(Br)cc1C(=O)NCc1cccnc1	56*	0.9	-54	-0.49	0.4	1.5
Cc1cccc(NC(=O)CSc2nnc(-c3ccncc3)n2C)c1	80*	0.11	52*	-1.4	0.2	0.5
CC(=O)N1CCc2cc(S(=O)(=O)NCCC(=O)N3CCN(c4ccccn4)CC3)ccc21	-1	-1.1	20	-0.95	1	0.8
COc1cc(-c2nc3cnccn3c2Nc2ccc(C)cc2)ccc1O	80*	.	55*	1.6	0.2	0.5
Cc1ccc(Nc2nc(-c3c(C)nc4ccccn34)cs2)cc1	67*	.	-92	.	0.3	1.9
CCN(CC)C1CCCCC1NS(=O)(=O)c1ccc(Cl)cc1 (stereo not drawn)	6	-0.15	5	1.3	0.9	1
Cc1cnc(C(=O)OCC(=O)NC23CC4CC(CC(C4)C2)C3)cn1	4	.	31	0.075	1	0.7
CC(C)Sc1nc2c(c(=O)n(C)c(=O)n2C)n1C	78*	.	18	0.037	0.2	0.8
CCOC(=O)c1c(C)[nH]c(C(C)=O)c1C	51*	0.46	56*	-0.018	0.5	0.4
CCOC(=O)N1CCC(NC(=O)C(CC(C)C)NC(=O)C2CCC(C)CC2)CC1 (stereo not drawn)	38	.	3	.	0.6	1
CC(Nc1c([N+](=O)[O-])c(=O)oc2ccccc12)C(Cl)c1ccccc1 (stereo not drawn)	97*	.	33	-1.3	0	0.7
Cc1ccc(C)c(NS(=O)(=O)c2cc(C(=O)NCCSC3CCCCC3)ccc2C)c1	59*	.	79*	1	0.4	0.2
Cc1cc(NCc2ccccc2)nc(-c2ccccc2O)n1	30	0.84	65*	0.5	0.7	0.3
COc1cc(-c2nc(-c3ccccc3)c(-c3cc([N+](=O)[O-])ccc3C)[nH]2)cc(OC)c1OC	.	.	.	2.5	.	.
COc1ccc(Cn2c(CCC(=O)Nc3ccc(C)cc3)nc3cccnc32)cc1	61*	.	38	1.3	0.4	0.6
Nc1ccnc(C(F)(F)F)c1C(=O)c1ccccc1	-7	-0.054	7	-0.93	1.1	0.9
COc1ccc(C(=O)Nc2cc(C(=O)NCCc3ccccc3)ccc2Cl)cc1	57*	.	83*	0.59	0.4	0.2
SMILES	CYP2C19 inhib	D1 allo mod	CYP2C9 inhib	DAT uptake mod	CYP2C19 activ	CYP2C9 act
CCOC(=O)CN1C(=O)C2Cc3ccccc3CN2C1=S (stereo not drawn)	70*	.	23	-0.036	0.3	0.8
O=C(NCC(c1cccnc1)N1CCOCC1)c1cccc(Cl)c1 (stereo not drawn)	7	0.18	15	-1.5	0.9	0.8
COc1ccc(NC(=O)c2c(-c3ccccc3)noc2C)c(OC)c1	46	0.078	31	-0.3	0.5	0.7
CCN1C(=O)CC(C(=O)Nc2ccc(F)cc2)SC1=Nc1ccc2c(c1)OCO2 (stereo not drawn)	-5	2.2	34	-0.37	1.1	0.7
CCOC(=O)COc1cc2c(C(=O)OCC)c(C)oc2cc1Br	30	0.19	-1	-0.011	0.7	1
CN1OC2C(=O)N(c3ccccc3)C(=O)C2C1c1ccc(F)cc1 (stereo not drawn)	24	.	-1	0.016	0.8	1
COC(=O)C1=C(C(=O)OC)[C@@H]2Nc3ccccc3[C@@]23C[C@@H](C(=O)OC)N(C(=O)c2cccs2)C3=N1	.	.	.	-0.33	.	.
